High-throughput results from PubChem.
This is one part of a sample in which hits are shown more often than they occur.
BL2 CD40 inh = CD40 pathway inhibition in BL2 cells; BL2 NF-kB luciferase reporter, CD40L-induced, 4 h; inhibition, % at 10 µM; 83,000 compounds, 0.94% hits;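 active means mean inhibition of at least 50% with a set share of replicates also reaching that level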
Numbers stand for hits; . = inactive; ! = a repeat was not active; [ ] = another dose, or the depositor's remark.

SMILES | BL2 CD40 inh
Cc1cc(C)nc(NC(=O)CN2C(=O)c3ccccc3S2(=O)=O)n1 | .
CO[C@H](CN(C)CC1CCOCC1)[C@@H](C)CN(C(=O)Nc1ccc(F)cc1)[C@@H](C)CO | .
N#C[C@H]1[C@@H](c2ccc(C#Cc3ccccc3F)cc2)[C@@H](CO)N1C(=O)C1CCCC1 | .
COc1ccc(C(=O)OCC(=O)Nc2ccc(OC)c(S(=O)(=O)N3CCCCC3)c2)cc1[N+](=O)[O-] | .
C[C@H](CO)N1C[C@H](C)[C@@H](CN(C)C(=O)N[C@H](C)c2ccccc2)OCc2ccccc2-c2ccccc2C1=O | .
N#C[C@@H]1[C@H](c2ccc(C#Cc3cccc(F)c3)cc2)[C@@H](CO)N1C(=O)C1CCC1 | 99
CN1C[C@H]2[C@@H](c3ccccc31)[C@H](CO)N2S(=O)(=O)c1ccccc1 | .
Cn1c(=O)c2[nH]c(SCCN3CCCCC3)nc2n(C)c1=S | .
C[C@H](CO)N1C[C@H](C)[C@@H](CN(C)C(=O)CCN(C)C)OCc2ccccc2-c2ccccc2C1=O | .
Cc1cc(-c2nc3ccccc3o2)c2ccccc2n1 | .
CCCNC(=O)N1C[C@H]2[C@@H](c3ccccc31)[C@@H](CO)N2C(=O)Nc1ccc(F)cc1 | .
Cc1nnc(NC(=O)c2ccc(N3CCCC3=O)cc2)s1 | .
CCS(=O)(=O)N1[C@H](CO)[C@@H](c2ccc(C#Cc3ccccc3F)cc2)[C@@H]1C#N | 65[25 µM]
CCCNC(=O)N1[C@@H](CO)[C@H](c2ccccc2)[C@@H]1CNC(C)=O | .
CC1CCN(C(C)C(=O)Nc2ccc(S(=O)(=O)N3CCCC3)cc2)CC1 (configuration not stated) | .
CC(C)(O)C#Cc1ccc([C@@H]2[C@@H](CO)N3CCCCN(C(=O)c4ccncc4)C[C@H]23)cc1 | .
COc1ccc(C(=O)Nc2cccc(OC(=O)c3ccco3)c2)cc1 | .
Cc1cc(C)nc(NC(N)=NC(C)c2ccccc2)n1 (configuration not stated) | .
N#C[C@H]1[C@@H](c2ccc(C#Cc3ccccc3F)cc2)[C@H](CO)N1C(=O)C1CC1 | .
N#C[C@H]1[C@H](c2ccccc2-c2ccccc2)[C@H](CO)N1C(=O)NC1CCCC1 | .
Cc1ccc(S(=O)(=O)N2[C@@H]3CNC[C@H]2C3c2ccc(-c3ccccc3C)cc2)cc1 (some centres not stated) | .
C[C@@H](NC(=O)C[C@H]1C[C@@H]2c3cc(NC(=O)NC4CCCC4)ccc3O[C@@H]2[C@@H](CO)O1)c1ccccc1 | .
O=C(C1CCCC1)N1C[C@H]2[C@@H](c3ccccc31)[C@H](CO)N2C(=O)c1ccccc1F | .
CCCNC(=O)[C@H]1[C@H](CO)[C@H]2Cn3c(ccc(/C=C/c4ccccc4)c3=O)[C@@H]1N2C(=O)C1CCC1 | .
O=C(Nc1ccccc1)c1cccc(N2CCCC2=O)c1 | .
SMILES | BL2 CD40 inh
C[C@H]1CN([C@@H](C)CO)C(=O)c2cccc(NS(=O)(=O)c3cccs3)c2O[C@H]1CN(C)Cc1ccc2c(c1)OCO2 | .
CN1CCN(c2ccccc2NC(=O)c2ccc(-c3cccc([N+](=O)[O-])c3)o2)CC1 | .
CC(C)NC(=O)N1CC(=O)N2[C@H](CO)[C@@H](c3ccc(/C=C/c4ccccc4)cc3)[C@H]2C1 | 53[25 µM]
O=c1cc(-c2ccccc2)oc2cc(OCc3ccccc3)cc(O)c12 | .
CCN1C(=O)c2ccccc2Sc2ccc(C(=O)NCCCN3CCCCC3)cc21 | .
O=C(C[C@@H]1CC[C@@H](NS(=O)(=O)c2ccccc2F)[C@@H](CO)O1)NCCCN1CCOCC1 | .
CC(=O)N(C)C[C@H]1Oc2ccc(N(C)C)cc2CC(=O)N(C)C[C@@H]1C | .
CC(C)(C)OC(=O)COc1cc(OCC(=O)OC(C)(C)C)c2c(=O)cc(-c3ccccc3)oc2c1 | 57!
C/C=C/c1cnc2c(c1)C(=O)N([C@@H](C)CO)C[C@@H](C)[C@H](CN(C)C(=O)C1CCOCC1)O2 | .
C[C@H](CO)N1C[C@H](C)[C@@H](CN(C)C(=O)Nc2ccc3c(c2)OCO3)OCc2cnnn2CCCC1=O | .
C[C@H]1CN([C@@H](C)CO)S(=O)(=O)c2ccc(C#CC3CCCCC3)cc2O[C@H]1CN(C)C | .
O=C(OCC(=O)N1CCN(c2ccccc2)CC1)c1ccccc1OC(F)F | .
O=C(CN1CCOCC1)N[C@@H]1CC[C@@H](CCn2cc(C3CCCC3)nn2)O[C@@H]1CO | .
O=C(NCCc1ccccc1)c1cccc(N2CCCC2=O)c1 | 71
OCCN1CCN(CCCN2c3ccccc3Sc3ccc(C(F)(F)F)cc32)CC1 | 51
CCS(=O)(=O)NCC[C@@H]1CC[C@H](NS(=O)(=O)c2ccccc2C)[C@H](CO)O1 | .
COc1ccc(S(=O)(=O)N(C)C[C@@H]2OCCCC[C@H](C)Oc3ccc(NC(=O)Nc4ccc(F)cc4)cc3C(=O)N([C@H](C)CO)C[C@H]2C)cc1 | .
COCCNC(=O)C1CCCN(Cc2ccc(C(C)C)cc2)CC1 (configuration not stated) | .
COc1cccc(C=NNC(=O)c2ccncc2)c1O | .
CCNC(=O)[C@H]1[C@H](CO)[C@H]2Cn3c(ccc(-c4cccc(OC)c4)c3=O)[C@H]2N1C(=O)NC(C)C | .
O=C(C[C@@H]1C[C@H]2c3cc(NC(=O)c4cccnc4)ccc3O[C@H]2[C@@H](CO)O1)NC1CCCCC1 | .
COc1ccc(S(=O)(=O)N(C)C[C@H]2Oc3ccc(NC(=O)Nc4ccc(C(F)(F)F)cc4)cc3C(=O)N([C@H](C)CO)C[C@H]2C)cc1 | 66[25 µM]
O=C(C[C@H]1C[C@H]2c3cc(NC(=O)NC4CCCCC4)ccc3O[C@H]2[C@@H](CO)O1)NC1CCCC1 | .
O=C(c1ccccc1F)N1CC(=O)N2[C@@H](CO)[C@H](c3ccc(C#Cc4ccccc4)cc3)[C@@H]2C1 | .
CNc1ccc(C(=O)OCC(=O)NC(=O)NC2CCCCC2)cc1[N+](=O)[O-] | .
SMILES | BL2 CD40 inh
CC(=O)N(C)C[C@@H]1OCc2ccccc2-c2ccccc2C(=O)N([C@@H](C)CO)C[C@@H]1C | .
C[C@@H]1CN([C@H](C)CO)C(=O)c2cc(NC(=O)Nc3cccc4ccccc34)ccc2O[C@@H](C)CCCCO[C@@H]1CN(C)S(=O)(=O)c1cn(C)cn1 | .
CCOC(=O)c1cc2c(ccn2C)n1CC(=O)N(C)C | .
OC(c1cc(-c2cccc(Cl)c2)nc2ccccc12)C1CCCCN1 (configuration not stated) | 65
O=C(NCc1ccc2c(c1)OCO2)c1cccc(N2CCCC2=O)c1 | .
CO[C@H](C(=O)N(C)C[C@H]1OCc2ccccc2-c2c(n(C)c3ccccc23)C(=O)N([C@@H](C)CO)C[C@H]1C)c1ccccc1 | .
CC(=O)Nc1cccc2c1O[C@H](CN(C)S(C)(=O)=O)[C@@H](C)CN(C)C2=O | .
